Holding throughout (conditions): mRNA level, 48 h; actives raise or lower the signal
Read-out in experiment [1]: Fatty acid synthase (Homo sapiens) (UniProt P49327)
Nature of the experiment: LTEA_HepaRG_FASN: Life Technologies and Expression Analysis (LTEA) Assay for Fatty Acid Synthase (FASN) using HepaRG (AID 2283448). The method in brief:
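In human HepaRG cultures, 48 h chemical exposure (up to 100 uM, 0.5% DMSO) preceded TaqMan qRT-PCR of FASN.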

Read-out in experiment [2]: Cyclin D2 (CCND2), CCND2 (gene 894)
Nature of the experiment: LTEA_HepaRG_CCND2: Life Technologies and Expression Analysis (LTEA) Assay for Cyclin D2 (CCND2) using HepaRG (AID 2283449). The method in brief:
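CCND2 transcript levels, quantified by qRT-PCR and normalised to three housekeeping genes, were fitted bidirectionally against 0.5% DMSO. HepaRG cultures were dosed 48 h in duplicate with an 8-point half-log series up to 100 uM.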

Read-out in experiment [3]: Cyclin Dependent Kinase Inhibitor 1A (CDKN1A), CDKN1A (gene 1026)
Put plainly: LTEA_HepaRG_CDKN1A: Life Technologies and Expression Analysis (LTEA) Assay for Cyclin Dependent Kinase Inhibitor 1A (CDKN1A) using HepaRG (AID 2283450). The method in brief: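 Cryopreserved HepaRG cells were plated and cultured 48 h, then switched to serum-free induction medium. Chemicals (eight half-log concentrations, top 100 uM, 0.5% DMSO) were applied for 48 h. Lysates underwent qRT-PCR for CDKN1A with housekeeping normalization.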

Read-out in experiment [4]: Cyclin D1 (CCND1), CCND1 (gene 595)
Nature of the experiment: LTEA_HepaRG_CCND1: Life Technologies and Expression Analysis (LTEA) Assay for Cyclin D1 (CCND1) using HepaRG (AID 2283451). In short, it runs like this: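 Human liver HepaRG line; 48 h dosing, 8 conc. ≤100 uM, 0.5% DMSO; TaqMan qRT-PCR mRNA, 3 housekeeping genes; bidirectional curve fit vs DMSO.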

Read-out in experiment [5]: catalase (CAT), CAT (gene 847)
Put plainly: LTEA_HepaRG_CAT: Life Technologies and Expression Analysis (LTEA) Assay for catalase (CAT) using HepaRG (AID 2283452). The method in brief: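 Expression of CAT was quantified by TaqMan qRT-PCR with ACTB/GAPDH/POLR2A normalization after 48 h chemical exposure of HepaRG. Eight-point half-log series, top 100 uM, in 0.5% DMSO; gain or loss fitted against vehicle.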

Read-out in experiment [6]: flavin-containing dimethylaniline monooxygenases 3 (FMO3), FMO3 (gene 2328)
Put plainly: LTEA_HepaRG_FMO3: Life Technologies and Expression Analysis (LTEA) Assay for flavin-containing dimethylaniline monooxygenases 3 (FMO3) using HepaRG (AID 2283453). The method in brief: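 Eight-point concentration-response in serum-free HepaRG cultures (top 100 uM, 0.5% DMSO, 48 h). Read-out: FMO3 mRNA level normalized to three endogenous control genes, fitted bidirectionally versus vehicle.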

Read-out in experiment [7]: Cytochrome P450 (CYP1A1), CYP1A1 (gene 1543)
Put plainly: LTEA_HepaRG_CYP1A1: Life Technologies and Expression Analysis (LTEA) Assay for Cytochrome P450 (CYP1A1) using HepaRG (AID 2283454). In short, it runs like this: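 Induction of CYP1A1 mRNA in a human hepatic cell line was measured 48 h after dosing, with 1 mM phenobarbital as induction positive control and 0.5% DMSO vehicle as baseline for bidirectional curve fitting.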

Read-out in experiment [8]: CFLAR gene, CFLAR (gene 8837)
Put plainly: LTEA_HepaRG_CFLAR: Life Technologies and Expression Analysis (LTEA) Assay for CFLAR gene using HepaRG (AID 2283455). The method in brief: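 Transcript level by qRT-PCR (normalized to ACTB, GAPDH and POLR2A) after 48 h chemical exposure of HepaRG cells, top concentration 100 uM with half-log steps, 0.5% DMSO vehicle, duplicates; fitted bidirectionally against DMSO baseline.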

Read-out in experiment [9]: Forkhead box O1 (FOXO1), FOXO1 (gene 2308)
Nature of the experiment: LTEA_HepaRG_FOXO1: Life Technologies and Expression Analysis (LTEA) Assay for Forkhead box O1 (FOXO1) using HepaRG (AID 2283456). The method in brief: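 FOXO1 transcript quantified by qRT-PCR after 48 h chemical exposure (top 100 uM, half-log steps, 0.5% DMSO) of HepaRG cells, housekeeping-normalized (ACTB/GAPDH/POLR2A). Changes fitted in both directions relative to vehicle.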

Read-out in experiment [10]: growth arrest and DNA damage 45 (GADD45A), GADD45A (gene 1647)
Put plainly: LTEA_HepaRG_GADD45A: Life Technologies and Expression Analysis (LTEA) Assay for growth arrest and DNA damage 45 (GADD45A) using HepaRG (AID 2283458). In short, it runs like this: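 Eight-point concentration-response in HepaRG cells: 48 h chemical exposure, 0.5% DMSO vehicle, top dose 100 uM. Normalized qRT-PCR mRNA readout with bidirectional fitting relative to DMSO.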

Read-out in experiment [11]: Forkhead box O3 (FOXO3), FOXO3 (gene 2309)
Put plainly: LTEA_HepaRG_FOXO3: Life Technologies and Expression Analysis (LTEA) Assay for Forkhead box O3 (FOXO3) using HepaRG (AID 2283459). The method in brief: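 FOXO3 transcript measured by qRT-PCR (normalized to ACTB, GAPDH, POLR2A) after 48 h exposure of HepaRG cells in serum-free induction medium. Duplicates, eight half-log concentrations up to 100 uM, 0.5% DMSO; gain or loss fitted against DMSO.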

Read-out in experiment [12]: ABC Transporter (ABCB1), ABCB1 (gene 5243)
Nature of the experiment: LTEA_HepaRG_ABCB1: Life Technologies and Expression Analysis (LTEA) Assay for ABC Transporter (ABCB1) using HepaRG (AID 2283460). In short, it runs like this: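 ABCB1 transcript level measured by TaqMan qRT-PCR against three housekeeping genes after 48 h chemical exposure of differentiated HepaRG cells. Top concentration 100 uM, half-log steps, eight points, 0.5% DMSO vehicle; bidirectional fit relative to DMSO.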

Read-out in experiment [13]: growth arrest and DNA damage 45 (GADD45B), GADD45B (gene 4616)
Nature of the experiment: LTEA_HepaRG_GADD45B: Life Technologies and Expression Analysis (LTEA) Assay for growth arrest and DNA damage 45 (GADD45B) using HepaRG (AID 2283461). In short, it runs like this: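 Values are bidirectional concentration-response fits against 0.5% DMSO controls. Underlying data: qRT-PCR mRNA levels in human HepaRG liver cells treated 48 h in serum-free induction medium, eight concentrations topping at 100 uM.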

Read-out in experiment [14]: ABC Transporter (ABCC3), ABCC3 (gene 8714)
Nature of the experiment: LTEA_HepaRG_ABCC3: Life Technologies and Expression Analysis (LTEA) Assay for ABC Transporter (ABCC3) using HepaRG (AID 2283462). The method in brief:
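Differentiated HepaRG liver cells receive test chemicals at eight concentrations (max 100 uM) for 48 h. Expression of ABCC3 is quantified by qRT-PCR against ACTB, GAPDH and POLR2A, and activity is fitted in both directions against the DMSO control.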

Read-out in experiment [15]: ABC Transporter (ABCB11), ABCB11 (gene 8647)
Put plainly: LTEA_HepaRG_ABCB11: Life Technologies and Expression Analysis (LTEA) Assay for ABC Transporter (ABCB11) using HepaRG (AID 2283463). The method in brief: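 ABCB11 transcript levels quantified by TaqMan qRT-PCR against three housekeeping genes after 48 h chemical exposure of HepaRG cultures. Concentrations up to 100 uM in half-log steps, 0.5% DMSO vehicle; both induction and suppression scored.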

Read-out in experiment [16]: ABC Transporter (ABCC2), ABCC2 (gene 1244)
Put plainly: LTEA_HepaRG_ABCC2: Life Technologies and Expression Analysis (LTEA) Assay for ABC Transporter (ABCC2) using HepaRG (AID 2283464). In short, it runs like this:
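Gene expression of ABCC2 was determined by qRT-PCR in HepaRG cells exposed 48 h to chemicals (highest 100 uM, half-log dilutions). Activity was fitted in both directions relative to 0.5% DMSO vehicle.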

Read-out in experiment [17]: Broad substrate specificity ATP-binding cassette transporter ABCG2 (Homo sapiens) (UniProt Q9UNQ0)
Put plainly: LTEA_HepaRG_ABCG2: Life Technologies and Expression Analysis (LTEA) Assay for ABC Transporter (ABCG2) using HepaRG (AID 2283465). In short, it runs like this: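 ABCG2 transcript was quantified by TaqMan qRT-PCR against three housekeeping genes in HepaRG cells. Cells were treated in duplicate for 48 h across an 8-point half-log series up to 100 uM, with 0.5% DMSO vehicle. Gain or loss versus DMSO was fit.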

Read-out in experiment [18]: ATP-citrate lyase (ACLY), ACLY (gene 47)
Put plainly: LTEA_HepaRG_ACLY: Life Technologies and Expression Analysis (LTEA) Assay for ATP-citrate lyase (ACLY) using HepaRG (AID 2283466). The method in brief:
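ACLY mRNA quantified by qRT-PCR on Fluidigm arrays against three housekeeping genes, after 48 h chemical treatment of HepaRG cells (top concentration 100 uM, half-log steps, 0.5% DMSO vehicle). Up- or down-regulation fitted relative to DMSO.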

Read-out in experiment [19]: Peroxisomal acyl-coenzyme A oxidase 1 (ACOX1) gene, ACOX1 (gene 51)
Nature of the experiment: LTEA_HepaRG_ACOX1: Life Technologies and Expression Analysis (LTEA) Assay for Peroxisomal acyl-coenzyme A oxidase 1 (ACOX1) gene using HepaRG (AID 2283467). The method in brief: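 ACOX1 transcript levels were quantified by TaqMan qRT-PCR against three housekeeping genes after 48 h chemical exposure of differentiated human HepaRG cells. Exposure used eight half-log steps topping at 100 uM, 0.5% DMSO vehicle, in duplicate. Bidirectional curve fits were made relative to DMSO.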

Active and inactive are the calls of the source. The calls were made as follows: active = hit-call score of the fitted dose curve at least 0.9, where 1 is the maximum; inactive = score below 0.9.

Broad substrate specificity ATP-binding cassette transporter ABCG2 (Homo sapiens), sequence (Q9UNQ0 whole entry, looked up): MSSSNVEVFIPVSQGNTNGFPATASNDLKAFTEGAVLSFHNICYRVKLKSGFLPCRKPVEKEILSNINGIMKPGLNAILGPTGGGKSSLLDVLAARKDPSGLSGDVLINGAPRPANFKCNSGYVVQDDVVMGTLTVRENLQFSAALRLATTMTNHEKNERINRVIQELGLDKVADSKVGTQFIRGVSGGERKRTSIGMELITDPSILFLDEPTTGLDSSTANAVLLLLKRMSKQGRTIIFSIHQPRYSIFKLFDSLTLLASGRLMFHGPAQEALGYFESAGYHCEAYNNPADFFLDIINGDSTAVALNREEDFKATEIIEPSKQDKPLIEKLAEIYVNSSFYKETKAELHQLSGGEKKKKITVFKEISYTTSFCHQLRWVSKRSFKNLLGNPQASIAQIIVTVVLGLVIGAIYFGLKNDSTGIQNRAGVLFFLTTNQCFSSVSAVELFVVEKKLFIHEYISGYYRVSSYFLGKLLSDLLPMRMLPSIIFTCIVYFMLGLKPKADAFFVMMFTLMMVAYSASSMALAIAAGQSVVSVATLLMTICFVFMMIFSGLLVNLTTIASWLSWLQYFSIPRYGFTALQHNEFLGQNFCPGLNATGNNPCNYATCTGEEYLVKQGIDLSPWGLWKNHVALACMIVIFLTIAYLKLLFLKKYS
Fatty acid synthase (Homo sapiens), sequence (P49327 whole entry, looked up): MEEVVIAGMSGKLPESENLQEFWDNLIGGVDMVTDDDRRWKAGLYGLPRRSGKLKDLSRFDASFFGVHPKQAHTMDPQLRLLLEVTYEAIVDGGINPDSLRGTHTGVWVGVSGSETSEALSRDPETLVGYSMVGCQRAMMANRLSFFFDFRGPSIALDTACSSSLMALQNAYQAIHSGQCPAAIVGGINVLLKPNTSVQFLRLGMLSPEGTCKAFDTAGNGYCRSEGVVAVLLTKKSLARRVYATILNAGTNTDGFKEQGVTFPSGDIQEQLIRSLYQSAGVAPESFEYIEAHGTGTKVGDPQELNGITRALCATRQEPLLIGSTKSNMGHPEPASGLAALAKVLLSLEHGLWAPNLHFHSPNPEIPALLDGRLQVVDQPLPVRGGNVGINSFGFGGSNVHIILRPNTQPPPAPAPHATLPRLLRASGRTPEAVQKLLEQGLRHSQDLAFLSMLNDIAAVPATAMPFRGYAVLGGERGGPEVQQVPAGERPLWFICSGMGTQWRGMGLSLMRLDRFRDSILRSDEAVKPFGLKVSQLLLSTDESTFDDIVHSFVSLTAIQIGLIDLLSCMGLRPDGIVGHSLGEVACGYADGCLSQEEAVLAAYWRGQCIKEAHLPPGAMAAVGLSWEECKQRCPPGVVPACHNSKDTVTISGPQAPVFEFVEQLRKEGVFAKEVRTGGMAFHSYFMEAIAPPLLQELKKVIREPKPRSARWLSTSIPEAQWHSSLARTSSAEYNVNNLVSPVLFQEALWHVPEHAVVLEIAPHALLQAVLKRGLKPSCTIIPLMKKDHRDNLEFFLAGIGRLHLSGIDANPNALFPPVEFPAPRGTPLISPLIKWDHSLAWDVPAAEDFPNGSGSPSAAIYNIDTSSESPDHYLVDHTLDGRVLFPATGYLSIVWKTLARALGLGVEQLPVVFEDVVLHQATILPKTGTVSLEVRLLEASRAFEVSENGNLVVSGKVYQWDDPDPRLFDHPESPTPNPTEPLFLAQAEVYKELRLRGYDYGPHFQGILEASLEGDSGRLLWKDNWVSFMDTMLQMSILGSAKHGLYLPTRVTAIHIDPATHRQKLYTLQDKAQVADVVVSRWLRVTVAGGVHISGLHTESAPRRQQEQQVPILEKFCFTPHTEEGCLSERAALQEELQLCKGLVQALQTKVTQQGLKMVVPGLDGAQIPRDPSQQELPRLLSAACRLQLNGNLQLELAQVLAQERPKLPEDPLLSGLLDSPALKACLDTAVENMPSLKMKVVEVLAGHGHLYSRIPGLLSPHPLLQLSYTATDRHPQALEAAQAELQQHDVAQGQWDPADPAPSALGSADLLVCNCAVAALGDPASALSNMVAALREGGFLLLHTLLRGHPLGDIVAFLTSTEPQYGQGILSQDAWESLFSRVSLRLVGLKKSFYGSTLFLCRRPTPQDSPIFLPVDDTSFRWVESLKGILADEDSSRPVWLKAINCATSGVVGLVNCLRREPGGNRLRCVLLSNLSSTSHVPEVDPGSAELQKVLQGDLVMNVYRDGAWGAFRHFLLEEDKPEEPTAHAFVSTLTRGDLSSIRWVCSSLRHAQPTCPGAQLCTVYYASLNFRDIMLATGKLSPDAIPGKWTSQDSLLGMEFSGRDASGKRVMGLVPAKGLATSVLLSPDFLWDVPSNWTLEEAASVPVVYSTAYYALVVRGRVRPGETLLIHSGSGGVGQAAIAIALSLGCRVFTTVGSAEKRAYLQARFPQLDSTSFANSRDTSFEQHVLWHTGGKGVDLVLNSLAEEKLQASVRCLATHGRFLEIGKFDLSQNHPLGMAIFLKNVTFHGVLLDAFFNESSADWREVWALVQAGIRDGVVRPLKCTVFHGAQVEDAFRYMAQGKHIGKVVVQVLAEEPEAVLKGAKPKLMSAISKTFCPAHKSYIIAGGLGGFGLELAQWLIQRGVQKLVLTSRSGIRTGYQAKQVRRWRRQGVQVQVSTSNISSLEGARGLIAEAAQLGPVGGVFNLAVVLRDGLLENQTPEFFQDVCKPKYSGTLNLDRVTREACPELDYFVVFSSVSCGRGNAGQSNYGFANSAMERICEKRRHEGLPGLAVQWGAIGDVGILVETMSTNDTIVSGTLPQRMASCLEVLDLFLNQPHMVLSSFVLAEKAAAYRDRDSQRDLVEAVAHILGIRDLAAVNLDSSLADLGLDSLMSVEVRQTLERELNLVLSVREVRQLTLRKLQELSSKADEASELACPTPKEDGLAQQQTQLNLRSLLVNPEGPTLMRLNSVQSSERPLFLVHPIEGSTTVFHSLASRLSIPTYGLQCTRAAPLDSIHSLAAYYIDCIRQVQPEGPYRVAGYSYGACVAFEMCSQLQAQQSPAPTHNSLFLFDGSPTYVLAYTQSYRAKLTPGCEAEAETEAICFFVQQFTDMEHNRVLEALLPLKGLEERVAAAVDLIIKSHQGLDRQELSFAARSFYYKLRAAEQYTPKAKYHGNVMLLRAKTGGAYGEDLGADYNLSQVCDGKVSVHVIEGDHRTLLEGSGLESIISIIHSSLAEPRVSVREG

Consider `C[N+]1(C)CCCCC1`, for which the outcome in experiment [1], in experiment [2], in experiment [3], in [4], in experiment [5] and in [6] was inactive. Besides, the molecule was classed as inactive in experiment [8], in [9], in experiment [10], in [11], in experiment [12] and in [13]. In addition, the result in experiment [14], in [15], in experiment [16], in [17], in [18] and in experiment [19] was inactive. In experiment [7], the AC50 is 50 µM (active).
Take `CCCSP(=O)(OCC)Oc1ccc(Br)cc1Cl` (configuration not stated): the result in [1], in experiment [2], in experiment [3], in experiment [4], in [5] and in experiment [6] was inactive. For the same molecule, the molecule was called inactive in experiment [8], in [9], in [10], in [11], in experiment [12] and in [13]. The outcome in experiment [14], in experiment [15], in [16], in experiment [17], in experiment [18] and in experiment [19] was inactive. Besides, the concentration at half-maximal activity (AC50) in experiment [7] was 29.4 µM (active).
As for `CCOP(=S)(OCC)Oc1ccc2c(C)c(Cl)c(=O)oc2c1`, the result in [1], in [3], in [4], in [5], in experiment [8] and in experiment [9] was inactive. For the same molecule, the molecule was classed as inactive in [10], in [11], in experiment [13], in experiment [14], in [15] and in experiment [16]. Also, the molecule was called inactive in experiment [18] and in experiment [19]. Also, the AC50 is 81.1 µM (active) in experiment [6], 6.37 µM (active) in experiment [7], 12.9 µM (active) in [12] and 13.3 µM (active) in experiment [17].
As for `CCOP(=S)(OCC)Oc1cc(C)nc(C(C)C)n1`, the molecule was called inactive in experiment [1], in experiment [3], in experiment [4], in experiment [5], in experiment [6] and in experiment [8]. Moreover, the molecule was classed as inactive in [9], in [10], in experiment [11], in experiment [12], in [13] and in experiment [14]. Further, the molecule was called inactive in experiment [15], in experiment [16], in [17], in [18] and in [19]. In experiment [7], the concentration at half-maximal activity (AC50) is 33 µM (active).
Turning to `CCOP(=S)(OCC)SCCSCC`, the outcome in [1], in experiment [2], in [3], in experiment [4], in experiment [5] and in [6] was inactive. The call in experiment [7], in experiment [8], in [9], in [10], in experiment [11] and in experiment [13] was inactive. Besides, the result in [14], in [15], in [16], in [17], in experiment [18] and in experiment [19] was inactive. Further, in experiment [12], the AC50 was 0.0511 µM (active).
With `CCOP(=S)(OCC)OC(Cl)C(Cl)(Cl)Cl` (configuration not stated), the outcome in experiment [1], in experiment [2], in [3], in experiment [4], in experiment [5] and in [6] was inactive. The molecule was called inactive in experiment [8], in [9], in experiment [10], in [11], in [12] and in [13]. In addition, the outcome in experiment [14], in experiment [15], in experiment [16], in [17], in experiment [18] and in experiment [19] was inactive. The AC50 in [7] was 74.3 µM (active).

Source of the values: PubChem BioAssay (EPA / NIEHS).
